Compounds without any hit were thinned out: in the full panel of roughly 83,000, 20% have a hit.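 Single-dose data. Exposure time 48 hours. Values below 10 considered active.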 The source made the active and inactive calls.

One test concerns A498 renal. Put plainly: NCI-60 one-dose screen, 48 h (100 = growth as untreated, 0 = no growth, -100 = all killed). The note with it: 10 µM unless noted.
For the compound `Cc1ccc(S(=O)(=O)c2nc(S(=O)(=O)c3ccc(C)cc3)c(Cl)s2)cc1`, the growth was 122% (inactive). On the same count and under the same terms, the same measure for `CCOC(=O)C1=C(N)N(c2ccccc2)C2=C(C(=O)CC(C)(C)C2)C1c1ccc([N+](=O)[O-])cc1` (configuration not stated): 114% (inactive). Same read-out and setting: the same measure for `C#CCOc1ccc(/C=N/Nc2nc(-c3cc4cc(OC)ccc4oc3=O)cs2)cc1OC`: 78.7% (inactive); for `CC1(C)CC[C@]2(C(=O)O)CC[C@]3(C)C(=CCC4[C@@]5(C)C[C@@H](O)[C@@H]6OC(c7ccc(F)cc7)OC[C@@]6(C)C5CC[C@]43C)C2C1` (some centres not stated): 46.8% (inactive). Same read-out and setting: with `O=C(NN1C(=O)/C(=C/C=C/c2ccc([N+](=O)[O-])o2)SC1=S)c1cccc(O)c1` the figure was 2.42% (active); with `Cc1ccc(C(=O)NN2C(=O)/C(=C/C=C/c3ccc([N+](=O)[O-])o3)SC2=S)cc1`, -73.3% (active). For `N/C(=N\c1nc2ccccc2s1)NC(=O)Nc1c(Cl)cccc1Cl`, the growth was 94.3% (inactive). On to `O=C(CN1C(=O)/C(=C/c2ccccc2Cl)SC1=S)N1CCOCC1`, for which the growth is 119% (inactive). Still for that read-out and setting: the same measure for `O=C(CSc1nc2ccccc2c(=O)[nH]1)NCCN1CCCCC1`: 105% (inactive); for `Cn1cc(-c2nnc(N)nc2-c2c[nH]c3ccc(Br)cc23)c2cc(Br)cnc21`: 39.4% (inactive); for `O=C(O)Cn1c(O)c(/C=C2/C=c3cc4c(cc3=NC2=O)OCCO4)sc1=S`: 118% (inactive). The same measure, in the same setting: the same measure for `N/C(=N\c1nc2ccccc2s1)NC(=O)Nc1ccc(Cl)cc1Cl`: -84.6% (active). On the same count and under the same terms, the same measure for `COc1cccc(-c2nc(Nc3ccc(S(N)(=O)=O)cc3)c3ccccc3n2)c1`: 23.9% (inactive); for `COc1ccc(/C=C/c2nc3ccccc3n3c(-c4ccc(Cl)cc4)nnc23)cc1`: 85.3% (inactive); for `CNS(=O)(=O)c1ccc(Nc2ccc(C(F)(F)F)cc2)c(-c2cn(C)cn2)c1`: 50.7% (inactive). As for `C#CCOc1cc(N(CC)CC)ccc1C(C(=O)NC(C)(C)C)N(C(=O)C1CCc2cc(F)ccc2O1)c1cc(C)cc(C)c1` (configuration not stated), the growth was 45.8% (inactive).

On to `C#CCOc1ccc(/C=N/Nc2nc(-c3ccc(Cl)cc3)cs2)cc1OC`, for which the growth is 69.8% (inactive). On the same count and under the same terms, with `O=C(COc1ccc2c(c1)CCCC(=O)N2)NCc1ccccc1` the figure was 94.6% (inactive); with `CC1(C)CC[C@]2(C(=O)O)CC[C@]3(C)C(=CCC4[C@@]5(C)C[C@@H](O)[C@@H]6OC(c7ccccc7F)OC[C@@]6(C)C5CC[C@]43C)C2C1` (some centres not stated), 31% (inactive); with `Cc1cccc(-c2nc(Nc3ccc(C)c(S(N)(=O)=O)c3)c3ccccc3n2)c1`, 52.8% (inactive). The same measure, in the same setting: with `COC(=O)C[C@](O)(CCCC(C)(C)O)C(=O)O[C@H]1C(OC)=C[C@@]23CCCN2CCc2cc4c(cc2[C@@H]13)OCO4` the figure was -18.6% (active). Still for that read-out and setting: with `Cn1cc(-c2cc(N)n3nc(-c4cn(C)c5ccccc45)cc3n2)c2cc(Cl)ccc21` the figure was -24.8% (active); with `CC1(C)CC[C@]2(C(=O)O)CC[C@]3(C)C(=CCC4[C@@]5(C)C[C@@H](O)[C@@H]6OC(c7ccco7)OC[C@@]6(C)C5CC[C@]43C)C2C1` (some centres not stated), 62.4% (inactive). As for `Cn1cc(-c2cc3nc(-c4c[nH]c5ccc(Cl)cc45)cc(N)n3n2)c2ccccc21`, the growth is -62.7% (active).

Consider `COc1ccc(Cc2nn(CC(=O)N/N=C/c3ccc(F)cc3)c(=O)c3c(C)noc23)cc1`, for which the growth was -57.5% (active).

Turning to `COc1cc2nc(SCc3ccccc3)n(-c3ccc(Cl)cc3)c(=O)c2cc1OC`, the growth is 7.03% (active). The same measure, in the same setting: with `COc1ccc2[nH]cc(-c3nnc(N)nc3-c3cn(C)c4ncc(Br)cc34)c2c1` the figure was 45.5% (inactive); with `CCN(CC)c1ccc(/C=N/Nc2nc(-c3ccc(C)cc3)cs2)c(O)c1`, 105% (inactive).

For `N/C(=N\c1nc2ccccc2s1)NC(=O)Nc1ccccc1Br`, the growth is 26.2% (inactive).

The next test has as its system CCRF-CEM leukemia. The description is as above. Particulars: 10 µM unless noted.
Consider `Cc1ccc(S(=O)(=O)c2nc(S(=O)(=O)c3ccc(C)cc3)c(Cl)s2)cc1`, for which the growth was 5.23% (active). Still for that read-out and setting: with `CCOC(=O)C1=C(N)N(c2ccccc2)C2=C(C(=O)CC(C)(C)C2)C1c1ccc([N+](=O)[O-])cc1` (configuration not stated) the figure was 89.1% (inactive). `Cc1cccc(Nc2nc3ccccc3nc2/C=C/c2ccc(F)cc2)c1`: the growth is 97.1% (inactive). On to `Cc1cccc(NC(=O)CN2CCN(c3ncnc4c3cnn4-c3ccccc3)CC2)c1`, for which the growth is 76.7% (inactive). Same read-out and setting: with `Cn1cc(-c2cc3nc(-c4c[nH]c5ccc(Br)cc45)cc(N)n3n2)c2ccccc21` the figure was -19.6% (active); with `C#CCOc1ccc(/C=N/Nc2nc(-c3cc4cc(OC)ccc4oc3=O)cs2)cc1OC`, 66.3% (inactive).

As to `O=C(NN1C(=O)/C(=C/C=C/c2ccc([N+](=O)[O-])o2)SC1=S)c1cccc(O)c1`, the growth was 0.334% (active). On the same count and under the same terms, with `Cc1ccc(C(=O)NN2C(=O)/C(=C/C=C/c3ccc([N+](=O)[O-])o3)SC2=S)cc1` the figure was 4.08% (active); with `N/C(=N\c1nc2ccccc2s1)NC(=O)Nc1c(Cl)cccc1Cl`, 30% (inactive); with `O=C(CN1C(=O)/C(=C/c2ccccc2Cl)SC1=S)N1CCOCC1`, 61.8% (inactive). On the same count and under the same terms, with `CN(C)c1nc(NCCNS(=O)(=O)c2ccc(C3=Nc4c(N)nc(N)nc4NC(c4ccc(C(F)(F)F)cc4)C3)cc2)nc(Nc2ccc(F)cc2)n1` (configuration not stated) the figure was 8.86% (active); with `Cn1cc(-c2nnc(N)nc2-c2c[nH]c3ccc(Br)cc23)c2cc(Br)cnc21`, 28% (inactive). `O=C(O)Cn1c(O)c(/C=C2/C=c3cc4c(cc3=NC2=O)OCCO4)sc1=S`: the growth was 97.3% (inactive). On to `Cc1ccc(-c2nc(C#N)c(S(=O)(=O)N3CCN(S(=O)(=O)c4ccccc4)CC3)o2)cc1`, for which the growth was -33.6% (active). The same measure, in the same setting: with `COc1cccc(-c2nc(Nc3ccc(S(N)(=O)=O)cc3)c3ccccc3n2)c1` the figure was 18.7% (inactive); with `COc1ccc(/C=C/c2nc3ccccc3n3c(-c4ccc(Cl)cc4)nnc23)cc1`, 78.1% (inactive). On the same count and under the same terms, the same measure for `CNS(=O)(=O)c1ccc(Nc2ccc(C(F)(F)F)cc2)c(-c2cn(C)cn2)c1`: 51.2% (inactive); for `CCS(=O)(=O)N1CCCC(C(=O)Nc2nc3ccc(NC(=O)c4ccc(F)c(OC)c4F)cc3s2)C1` (configuration not stated): 29.5% (inactive); for `C#CCOc1cc(N(CC)CC)ccc1C(C(=O)NC(C)(C)C)N(C(=O)C1CCc2cc(F)ccc2O1)c1cc(C)cc(C)c1` (configuration not stated): 36.3% (inactive). For `C#CCOc1ccc(/C=N/Nc2nc(-c3ccc(Cl)cc3)cs2)cc1OC`, the growth is 36.2% (inactive).

On to `O=C(COc1ccc2c(c1)CCCC(=O)N2)NCc1ccccc1`, for which the growth was 78% (inactive). Still for that read-out and setting: the same measure for `CN(C)c1nc(NCCNS(=O)(=O)c2ccc(C3=Nc4c(N)nc(N)nc4NC(c4ccccc4)C3)cc2)nc(Nc2ccc(F)cc2)n1` (configuration not stated): 22.2% (inactive). Same read-out and setting: with `CC1(C)CC[C@]2(C(=O)O)CC[C@]3(C)C(=CCC4[C@@]5(C)C[C@@H](O)[C@@H]6OC(c7ccccc7F)OC[C@@]6(C)C5CC[C@]43C)C2C1` (some centres not stated) the figure was 17% (inactive); with `Cc1cccc(-c2nc(Nc3ccc(C)c(S(N)(=O)=O)c3)c3ccccc3n2)c1`, 17.7% (inactive). On the same count and under the same terms, the same measure for `COC(=O)C[C@](O)(CCCC(C)(C)O)C(=O)O[C@H]1C(OC)=C[C@@]23CCCN2CCc2cc4c(cc2[C@@H]13)OCO4`: -5.84% (active); for `Cn1cc(-c2cc(N)n3nc(-c4cn(C)c5ccccc45)cc3n2)c2cc(Cl)ccc21`: -5.76% (active). Turning to `Cn1cc(-c2cc3nc(-c4c[nH]c5ccc(Cl)cc45)cc(N)n3n2)c2ccccc21`, the growth was -21.5% (active).

On to `COc1ccc(Cc2nn(CC(=O)N/N=C/c3ccc(F)cc3)c(=O)c3c(C)noc23)cc1`, for which the growth is 70.4% (inactive). The same measure, in the same setting: the same measure for `COc1cc2nc(SCc3ccccc3)n(-c3ccc(Cl)cc3)c(=O)c2cc1OC`: 18.5% (inactive); for `Cc1cccc(-c2nc(Nc3cccc(S(N)(=O)=O)c3)c3ccccc3n2)c1`: 31.7% (inactive). As to `COc1ccc2[nH]cc(-c3nnc(N)nc3-c3cn(C)c4ncc(Br)cc34)c2c1`, the growth is 66.8% (inactive). Same read-out and setting: the same measure for `CCN(CC)c1ccc(/C=N/Nc2nc(-c3ccc(C)cc3)cs2)c(O)c1`: 88.2% (inactive). Same read-out and setting: the same measure for `N/C(=N\c1nc2ccccc2s1)NC(=O)Nc1ccccc1Br`: 12.6% (inactive).

Values taken from PubChem BioAssay (NCI).
